Data published in PubChem BioAssay (NCI).
“And” between values parts separate entries of the source, which are not always exact repeats. Equal values may be shown once. Compounds without any hit were thinned out: in the full panel of roughly 79,000, 15% have a hit. Rule as the data show it: active = growth inhibition above about 70%; inactive = the rest.

How the values were obtained:
[1] = NCI Yeast Anticancer Drug Screen. Data for the rad50 strain (AID 155);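 also: 0% = growth of vehicle-only cultures of the same strain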; conditions: S. cerevisiae rad50 strain growth inhibition, stronger effect = higher value; at 50.0 µM unless noted
Summary of the method: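 Readout: growth inhibition relative to vehicle-treated cultures. Compound exposure was carried out in a genetically defined yeast strain deficient in DNA damage repair.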

[2] = NCI Yeast Anticancer Drug Screen. Data for the mec2-1 strain (AID 157); conditions: S. cerevisiae mec2-1 strain, stronger effect = higher value; at 50.0 µM unless noted
Summary of the method: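 mec2-1 yeast strain, carrying an alteration in DNA damage repair or cell cycle control, was exposed to compounds; growth inhibition was measured relative to vehicle-treated controls.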

[3] = NCI Yeast Anticancer Drug Screen. Data for the sgs1 mgt1 strain (AID 161);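 also: 0% = growth of cultures given vehicle only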; conditions: S. cerevisiae sgs1 mgt1 strain, stronger effect = higher value; at 50.0 µM unless noted
Summary of the method: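 This yeast growth screen uses a strain with defined DNA-repair lesions; compound-treated growth is compared with vehicle-treated growth.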

[4] = NCI Yeast Anticancer Drug Screen. Data for the cln2 rad14 strain (AID 165);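 also: 0% = growth equal to vehicle treated cultures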; conditions: S. cerevisiae cln2 rad14 strain, stronger effect = higher value; at 50.0 µM unless noted
Summary of the method: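 Yeast carrying cln2 and rad14 alterations (cell cycle control and DNA damage repair) were exposed to compounds. Growth inhibition was measured against vehicle-treated controls.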

[5] = NCI Yeast Anticancer Drug Screen. Data for the bub3 strain (AID 167); conditions: S. cerevisiae bub3 mutant strain, stronger effect = higher value; at 50.0 µM unless noted
Summary of the method: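 Readout: yeast growth inhibition, expressed relative to vehicle-only wells. The test organism is a mutant strain from a panel with lesions in DNA repair or checkpoint genes.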

[6] = NCI Yeast Anticancer Drug Screen. Data for the mlh1 rad18 strain (AID 175); conditions: S. cerevisiae mlh1 rad18 strain growth inhibition, stronger effect = higher value; at 50.0 µM unless noted
Summary of the method: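 Growth inhibition of the yeast strain was measured after compound exposure and expressed relative to vehicle-treated controls. The strain carries defined defects in DNA damage repair.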

Measured: growth inhibition

Cc1ccc(N=Nc2ccc(C)cc2NC(=O)c2cccc3ccccc23)cc1
inactive: [1] -12.6% | [2] -8% | [3] -12.2% | [4] -90.5% | [5] -1.95% | [6] -2.7%

S=c1sc2c(s1)SCCCCSCCCCSc1sc(=S)sc1SCCCCSCCCCS2
inactive: [1] 13.3% | [2] 8.6% | [3] 1.1% | [4] 16.1% | [5] 6.75% | [6] -29.4%

Cc1cc(N(CCC#N)CCC#N)ccc1N=Nc1ccc(S(N)(=O)=O)cc1
inactive: [1] -39.6% | [2] -9.45% | [3] -12.4% | [4] 3.65% | [5] 0.55% | [6] 0.8%

O=C(N1CCN(C(=O)S(=O)(=O)c2ccccc2)CC1)S(=O)(=O)c1ccccc1
inactive: [1] 29.9% | [2] -16.9% | [3] 19.8% | [4] 20.1% | [5] 1.85% | [6] -3.55%

Cc1ccc(C(=O)c2ccc([N+](=O)[O-])cc2)cc1
inactive: [1] -21.1% | [2] -20.4% | [3] -34.5% | [4] -50% | [5] 8.3% | [6] -41.1%

C/C=C\c1noc2c1C(=O)OC(C)C2 (stereo not given)
inactive: [1] 49.4% | [2] 23.4% | [3] 40.4% | [4] 14.2% | [5] 22.4% | [6] 17.6%

O=C1c2cc3c(cc2CC12Cc1cc4c(cc1C2=O)CCC4)CCCC3 (stereo not given)
inactive: [1] 6.45% | [2] -52.5% | [3] 1.45% | [4] -29.1% | [5] 0.35% | [6] -22.5%

COc1cc(/C=C/C(=O)c2c(=O)o[nH][n+]2-c2ccccc2)ccc1[O-]
inactive: [1] -3.75% | [2] -7.1% | [3] 16.1% | [4] 20.9% | [5] -1.85% | [6] -18.1%

CCCCOc1c(Cl)c(Cl)cc(Cl)c1Cl
inactive: [1] -10.1% | [2] -15.8% | [3] -3.5% | [4] 2.2% | [5] 2.05% | [6] -17.1%

Cc1nc(Nc2nc3ccccc3[nH]2)[nH]c(=O)c1CCO
inactive: [1] 9.6% | [2] 5.4% | [3] -7.3% | [4] 21.9% | [5] 15.8% | [6] -6.45%

CSc1nc(C)cc(=O)[nH]1
inactive: [1] -12.1% | [2] -2.95% | [3] -17.9% | [4] 20% | [5] 5.5% | [6] -13.3%

N#CCC(=O)OCCCc1ccccc1
inactive: [1] 15.8% | [2] 9.2% | [3] -1.5% | [4] -32.5% | [5] 2.65% | [6] 0.45%

CCCOC(=O)c1ccc(O)cc1.[Cu+2]
inactive: [1] 5% | [2] -13.3% | [3] -14% | [4] -34.4% | [5] -3.05% | [6] 12.7%

O=C(Nc1ccc(-c2cn3ccccc3n2)cc1)c1ccccc1O
inactive: [1] 7.7% | [2] -11.8% | [3] 20.6% | [4] 36.1% | [5] 10.2% | [6] 4.75%

CC1CN=C(N(C(=O)Nc2ccccc2)C2CCCCC2)S1 (stereo not given)
inactive: [1] -43.1% | [2] -8.9% | [3] -60.1% | [4] 5.35% | [5] -4.3% | [6] -20%

CCOC(=O)CC(=O)CC(=O)OCC
inactive: [1] 36% | [2] 2.6% | [3] -6.95% | [4] 6.1% | [5] 23% | [6] 7%

CSCCC(Nc1ccc([N+](=O)[O-])cc1[N+](=O)[O-])C(=O)O (stereo not given)
inactive: [1] 9.55% | [2] 7.25% | [3] 34.4% | [4] 18.1% | [5] 17.9% | [6] -18.1%

O=C(O)c1ccccc1SSc1ccccc1C(=O)O
inactive: [1] 10.2% and -7.05% | [2] 16.4% and -6.5% | [3] -6.6% and 3.3% | [4] 4% and -26.9% | [5] 9% and -0.65% | [6] 7.85% and 9.6%

C=CCc1cc(OC)c2c(c1)C(O)CC(c1ccc(OC)c(OC)c1)O2 (stereo not given)
inactive: [1] 16.5% | [2] 1.25% | [3] 18.6% | [4] -14.3% | [5] 22.6% | [6] -4%

Cc1cc(C)c(CC(C)C)c(C)c1
inactive: [1] 1.85% | [2] 6.25% | [3] 17.4% | [4] 31.4% | [5] 2.4% | [6] -2.45%

CC1=C2CN(C(=O)OCC(C)C)CCC2C2=C(C(=O)c3ccccc3C2=O)C1C (stereo not given)
inactive: [1] 1.4% | [2] -3.75% | [3] 39.6% | [4] 14.6% | [5] -12.2% | [6] 44.5%

CCOC(=O)Cc1nc2nn(Cc3ccccc3)cc2c(=O)[nH]1
inactive: [1] -48.8% | [2] -63.9% | [3] -7% | [4] 0.65% | [5] -10.9% | [6] -19.8%

CC(=O)c1sc2[n+](c1C)C(=O)/C(=C\c1ccccc1Cl)S2
inactive: [1] 15.7% | [2] -17.6% | [3] -1% | [4] 10.2% | [5] -7.75% | [6] -3%

CCCCCCCCCCCCCCCCS(=O)(=O)N(/N=c1/sc2ccccc2n1C)C(=O)OCC
inactive: [1] -29.4% | [2] -32.3% | [3] -13.3% | [4] 21.4% | [5] -12.2% | [6] -27.8%

Cc1ccccc1S(N)(=O)=O
inactive: [1] -17.7% | [2] -28.1% | [3] -22.6% | [4] -42.2% | [5] -6.95% | [6] 3.25%

O=C(c1ccc(-c2ccccc2)cc1)C(O)c1ccc(-c2ccccc2)cc1 (stereo not given)
inactive: [1] 7.55% | [2] 0.4% | [3] 2.65% | [4] -5.35% | [5] 1.2% | [6] 4.65%

N#Cc1c(-c2ccccc2Cl)c(-c2ccccc2Cl)nn(CCO)c1=O
inactive: [1] 16.9% | [2] 7.2% | [3] 13.4% | [4] 9.35% | [5] 10.2% | [6] 27.5%

COC(=O)c1ccccc1NC(=O)Cc1ccccc1
inactive: [1] -0.5% | [2] -27.1% | [3] 15.9% | [4] -5.65% | [5] 37.2% | [6] -15.7%

Nc1c(F)cc(I)cc1F
inactive: [1] -3.95% | [2] 2.15% | [3] -2.2% | [4] -43% | [5] 10.2% | [6] 1.35%

Nc1c(F)c(F)c(N=Nc2ccccc2)c(F)c1F
inactive: [1] 5.2% | [2] 7.1% | [3] 3.8% | [4] 7.05% | [5] 24.4% | [6] -17.1%

Fc1ccc2c(c1)-c1ccccc1C2
inactive: [1] -0.1% | [2] -14.6% | [3] -2.65% | [4] 4.95% | [5] -0.95% | [6] -19.6%

Nc1cc(Nc2ccccc2)nc(=O)[nH]1
inactive: [1] -3.1% | [2] -0.55% | [3] -4.85% | [4] -75.2% | [5] -7.1% | [6] 5.2%

CC(=O)CC/C=C(\C)CC(C)C
inactive: [1] 17.4% | [2] 11.6% | [3] 2.85% | [4] 13.6% | [5] 9.8% | [6] 10.1%

O=C(c1ccccc1)C(Oc1ccccc1)c1ccccc1 (stereo not given)
inactive: [1] 39.5% | [2] 19.2% | [3] 37.8% | [4] 36% | [5] 6.9% | [6] 60%

O=S(=O)(O)c1cc(Nc2ccnc3ccccc23)c2c(S(=O)(=O)O)cc(S(=O)(=O)O)cc2c1
inactive: [1] 15.1% | [2] 24.3% | [3] 4.25% | [4] 12.2% | [5] 10.2% | [6] 19.8%

O=C(OC1CCC/C=C\CCCC1)c1ccc(Cl)cc1 (stereo not given)
inactive: [1] 1.45% | [2] -4.35% | [3] -16.4% | [4] -2.1% | [5] -1.5% | [6] 2.45%

CC(=O)OC1CCC2(C)C3CCC4(C)C(C(C)CCCC(C)C)CCC4C3C3CC32C1 (stereo not given)
inactive: [1] 30.6% | [2] -21.8% | [3] 29.1% | [4] 3.95% | [5] -3.05% | [6] 0.1%

O=C1NC(=O)C(Cc2ccccc2)(c2cccnc2)N1 (stereo not given)
inactive: [1] -28.6% | [2] -17.7% | [3] -5.65% | [4] -36.1% | [5] -0.65% | [6] -22.2%

CS(=O)(=O)Nc1c(-c2ccccc2)oc2ccccc2c1=O
inactive: [1] -12.1% | [2] -0.8% | [3] -6.5% | [4] -33.6% | [5] 11.3% | [6] -3.85%

COc1ccc(Nc2nc3ccccc3nc2-c2cccs2)cc1OC
inactive: [1] -5.8% | [2] -2% | [3] 13.9% | [4] 9.3% | [5] -0.7% | [6] -23.4%
